We go through 24 compounds from PubChem BioAssay (EPA / NIEHS).

Several values for one entry are separate records, joined by “and”; a condition that tells them apart may be missing. Equal values may be shown once. Records with an inconclusive call do not appear. The source holds several records for some structures; these can differ, active in one and inactive in another. Activity calls are given as the source filed them. How the source made its calls: active means hit-call score of the fitted dose curve at least 0.9, where 1 is the maximum; inconclusive means response in the unintended direction; inactive means score below 0.9.

Chain of human Dopamine Transporter (DAT), SLC6A3 (gene 6531) (Q01959 whole entry, looked up): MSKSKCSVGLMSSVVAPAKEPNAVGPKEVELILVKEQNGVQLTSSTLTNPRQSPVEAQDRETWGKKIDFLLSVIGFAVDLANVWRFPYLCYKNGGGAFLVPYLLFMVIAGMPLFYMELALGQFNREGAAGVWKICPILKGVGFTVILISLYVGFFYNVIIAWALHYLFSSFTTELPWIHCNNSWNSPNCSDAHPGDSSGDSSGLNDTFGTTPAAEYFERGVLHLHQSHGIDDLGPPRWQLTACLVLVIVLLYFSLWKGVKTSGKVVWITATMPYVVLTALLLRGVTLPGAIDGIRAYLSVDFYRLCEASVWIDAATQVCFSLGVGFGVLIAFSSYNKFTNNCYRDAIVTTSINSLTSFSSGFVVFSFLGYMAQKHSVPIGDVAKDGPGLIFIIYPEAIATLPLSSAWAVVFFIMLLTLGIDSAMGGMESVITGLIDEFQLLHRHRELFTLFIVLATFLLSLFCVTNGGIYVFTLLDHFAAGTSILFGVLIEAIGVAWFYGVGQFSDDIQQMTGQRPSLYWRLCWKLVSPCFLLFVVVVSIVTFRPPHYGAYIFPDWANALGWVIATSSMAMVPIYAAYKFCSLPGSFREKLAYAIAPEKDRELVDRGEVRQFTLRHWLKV
Chain of Peroxisome proliferator-activated receptor gamma (Homo sapiens) (P37231 whole entry, looked up): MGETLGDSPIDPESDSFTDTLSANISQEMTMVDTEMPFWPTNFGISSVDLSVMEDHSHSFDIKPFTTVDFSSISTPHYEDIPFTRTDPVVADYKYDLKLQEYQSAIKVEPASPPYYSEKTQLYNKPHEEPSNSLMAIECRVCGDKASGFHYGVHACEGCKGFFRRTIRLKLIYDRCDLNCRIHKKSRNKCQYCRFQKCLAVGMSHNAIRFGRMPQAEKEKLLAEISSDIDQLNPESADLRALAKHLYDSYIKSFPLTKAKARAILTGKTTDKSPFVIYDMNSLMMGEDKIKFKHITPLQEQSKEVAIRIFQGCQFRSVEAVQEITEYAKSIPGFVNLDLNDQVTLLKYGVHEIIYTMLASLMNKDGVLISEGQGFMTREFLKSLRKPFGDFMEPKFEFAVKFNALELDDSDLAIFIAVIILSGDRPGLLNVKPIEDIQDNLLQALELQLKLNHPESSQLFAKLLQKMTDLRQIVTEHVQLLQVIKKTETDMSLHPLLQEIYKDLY
Chain of mouse Estrogen Receptor alpha (Era), Esr1 (gene 13982) (P19785 whole entry, looked up): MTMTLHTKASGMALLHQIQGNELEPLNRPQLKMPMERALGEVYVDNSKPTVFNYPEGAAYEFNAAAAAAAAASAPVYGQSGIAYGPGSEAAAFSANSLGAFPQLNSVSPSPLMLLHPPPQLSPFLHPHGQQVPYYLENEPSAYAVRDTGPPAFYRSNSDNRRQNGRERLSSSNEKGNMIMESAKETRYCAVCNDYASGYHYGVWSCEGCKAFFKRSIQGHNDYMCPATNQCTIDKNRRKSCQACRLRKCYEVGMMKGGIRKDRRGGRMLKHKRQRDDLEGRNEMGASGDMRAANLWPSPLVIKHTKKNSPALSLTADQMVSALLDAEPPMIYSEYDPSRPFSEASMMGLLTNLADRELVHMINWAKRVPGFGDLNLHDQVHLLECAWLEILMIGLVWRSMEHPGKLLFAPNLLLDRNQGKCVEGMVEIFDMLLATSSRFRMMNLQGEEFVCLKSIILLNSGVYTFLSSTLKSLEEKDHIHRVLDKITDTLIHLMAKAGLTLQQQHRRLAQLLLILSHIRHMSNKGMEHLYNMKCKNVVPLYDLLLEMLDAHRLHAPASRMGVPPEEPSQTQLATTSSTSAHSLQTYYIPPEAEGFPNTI
Chain of human Adenosine Transporter (Adot), SLC29A1 (gene 2030) (Q99808 whole entry, looked up): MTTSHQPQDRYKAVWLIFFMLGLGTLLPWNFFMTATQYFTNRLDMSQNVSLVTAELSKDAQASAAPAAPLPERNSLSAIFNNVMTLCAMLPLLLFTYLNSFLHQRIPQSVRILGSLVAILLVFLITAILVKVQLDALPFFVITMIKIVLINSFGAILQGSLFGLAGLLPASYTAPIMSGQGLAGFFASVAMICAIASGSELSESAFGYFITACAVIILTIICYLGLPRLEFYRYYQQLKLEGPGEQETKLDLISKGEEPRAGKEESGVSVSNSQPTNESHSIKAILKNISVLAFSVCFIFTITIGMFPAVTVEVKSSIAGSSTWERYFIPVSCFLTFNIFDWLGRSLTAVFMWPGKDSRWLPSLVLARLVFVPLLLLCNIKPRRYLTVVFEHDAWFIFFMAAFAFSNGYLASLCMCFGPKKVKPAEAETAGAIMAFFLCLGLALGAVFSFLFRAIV
Chain of rat Androgen Receptor (AR), Ar (gene 24208) (P15207 whole entry, looked up): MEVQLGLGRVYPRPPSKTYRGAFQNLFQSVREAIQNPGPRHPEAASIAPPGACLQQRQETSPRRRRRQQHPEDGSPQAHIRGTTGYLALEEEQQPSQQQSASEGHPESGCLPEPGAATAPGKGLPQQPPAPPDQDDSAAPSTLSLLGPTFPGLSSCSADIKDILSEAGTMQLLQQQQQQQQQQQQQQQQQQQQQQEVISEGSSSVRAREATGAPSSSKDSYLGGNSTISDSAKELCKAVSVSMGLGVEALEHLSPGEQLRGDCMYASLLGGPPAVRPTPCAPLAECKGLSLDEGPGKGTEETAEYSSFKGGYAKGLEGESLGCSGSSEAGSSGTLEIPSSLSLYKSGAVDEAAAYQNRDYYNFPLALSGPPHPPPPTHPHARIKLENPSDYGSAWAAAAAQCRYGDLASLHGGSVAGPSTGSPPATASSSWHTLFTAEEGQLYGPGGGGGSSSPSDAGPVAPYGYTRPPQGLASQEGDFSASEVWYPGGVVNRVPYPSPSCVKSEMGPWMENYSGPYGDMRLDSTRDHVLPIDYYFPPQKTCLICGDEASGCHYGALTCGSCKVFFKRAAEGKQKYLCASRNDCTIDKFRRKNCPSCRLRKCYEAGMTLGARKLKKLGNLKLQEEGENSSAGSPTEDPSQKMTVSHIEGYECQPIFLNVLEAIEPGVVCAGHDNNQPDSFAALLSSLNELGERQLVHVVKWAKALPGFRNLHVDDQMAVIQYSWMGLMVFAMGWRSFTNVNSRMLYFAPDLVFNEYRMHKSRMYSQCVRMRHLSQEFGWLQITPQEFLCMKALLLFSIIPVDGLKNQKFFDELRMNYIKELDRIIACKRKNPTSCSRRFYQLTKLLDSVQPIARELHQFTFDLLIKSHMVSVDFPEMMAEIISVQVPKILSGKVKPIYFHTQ
Chain of human Norepinephrine Transporter (NET), SLC6A2 (gene 6530) (P23975 whole entry, looked up): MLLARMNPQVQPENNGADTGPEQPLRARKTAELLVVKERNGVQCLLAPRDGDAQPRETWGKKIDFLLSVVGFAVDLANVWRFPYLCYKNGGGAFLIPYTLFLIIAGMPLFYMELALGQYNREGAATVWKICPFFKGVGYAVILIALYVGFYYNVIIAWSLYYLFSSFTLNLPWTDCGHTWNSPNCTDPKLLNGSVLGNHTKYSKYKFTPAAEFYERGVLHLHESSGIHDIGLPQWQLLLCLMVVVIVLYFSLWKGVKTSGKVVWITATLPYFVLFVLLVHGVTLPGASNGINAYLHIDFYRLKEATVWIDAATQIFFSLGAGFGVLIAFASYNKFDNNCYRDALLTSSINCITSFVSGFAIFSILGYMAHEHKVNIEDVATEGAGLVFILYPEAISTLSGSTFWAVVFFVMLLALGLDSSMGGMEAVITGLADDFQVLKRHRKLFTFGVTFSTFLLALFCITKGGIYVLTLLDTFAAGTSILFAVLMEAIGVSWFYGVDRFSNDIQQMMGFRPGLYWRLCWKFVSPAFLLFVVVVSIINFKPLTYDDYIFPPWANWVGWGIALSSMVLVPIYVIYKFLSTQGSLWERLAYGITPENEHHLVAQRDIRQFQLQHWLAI

The target in one assay is rat Androgen Receptor (AR), Ar (gene 24208) (UniProt P15207). Kind of assay: NVS_NR_rAR: NovaScreen (NVS) Nuclear Receptor Binding Assay for rat Androgen Receptor (AR) (AID 2283366). In outline:
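Actives from a duplicate single-concentration (25 uM) primary run went on to concentration series. Displacement of radioligand was counted by filtration and scintillation, 18 h post-dose, using prostate extracts from testosterone-pretreated rats, with DMSO as baseline.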
In the case of `CCN(CC)C(=O)Cl`, the outcome was inactive.
In the case of `CCN1CCC2(CC1)COc1cc3c(cc12)N(C(=O)c1ccc(-c2ccc(-c4nnc(C)o4)cc2C)cc1)CC3`, the call was inactive.
On the same count and under the same terms, the entry for `CC12CC1(C)C(=O)N(c1cc(Cl)cc(Cl)c1)C2=O` (configuration not stated) is “inactive”.
The term AC50 denotes the concentration giving half of the maximal activity seen. Take `COP(=S)(OC)Oc1ccc(Sc2ccc(OP(=S)(OC)OC)cc2)cc1`: the AC50 was 16.1 µM (active) and the compound was classed as inactive.
As for `O=C1C2(Cl)C3(Cl)C4(Cl)C(Cl)(Cl)C5(Cl)C3(Cl)C1(Cl)C5(Cl)C24Cl` (configuration not stated), the outcome was inactive.
Regarding `Clc1ccc(COC(Cn2ccnc2)c2ccc(Cl)cc2Cl)cc1` (configuration not stated), the AC50 is 6.9 µM (active).
For `N#CCCO`, the compound was classed as inactive.
The same measure, in the same setting: the entry for `CC(C)(C)CC(C)(C)c1ccc(O)cc1` is “inactive”.

Another assay deals with human Adenosine Transporter (Adot), SLC29A1 (gene 2030) (UniProt Q99808). Kind of assay: NVS_TR_hAdoT: NovaScreen (NVS) Transporter Assay for human Adenosine Transporter (Adot) (AID 2283368). In outline:
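Binding displacement on U937 extracted protein, read 1 h post-dose by filtration and scintillation counting. Primary duplicate test at 25 uM, then singleton concentration series with 50 uM top; DMSO baseline.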
As to `C=C(C)C(=O)[O][Sn]([CH2]CCC)([CH2]CCC)[CH2]CCC`, the AC50 was 36.7 µM (active).
In the case of `CCN1CCC2(CC1)COc1cc3c(cc12)N(C(=O)c1ccc(-c2ccc(-c4nnc(C)o4)cc2C)cc1)CC3`, the AC50 is 1.11 µM (active).
In the case of `CC(=O)[O][Hg][c]1ccccc1`, the AC50 was 11.8 µM (active).

The next assay deals with guinea pig Dopamine Transporter (DAT), gene 100714898. Kind of assay: NVS_TR_gDAT: NovaScreen (NVS) Transporter Assay for guinea pig Dopamine Transporter (DAT) (AID 2283369).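 Further: active compounds lower bound radioligand signal relative to DMSO.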 The method in brief:
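Test chemicals were incubated 2 h with guinea pig striatal membranes and a radioligand; bound label was separated by filtration and counted. Screening ran at 25 uM, followed by concentration-response testing to a 50 uM maximum.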
On to `C=C(C)C(=O)[O][Sn]([CH2]CCC)([CH2]CCC)[CH2]CCC`, for which the AC50 was 19.9 µM (active).
Turning to `CCN1CCC2(CC1)COc1cc3c(cc12)N(C(=O)c1ccc(-c2ccc(-c4nnc(C)o4)cc2C)cc1)CC3`, the AC50 was 7.47 µM (active).
Consider `CC(C)(C)CC(C)(C)c1ccc(O)cc1`, for which the result was inactive.

The target in another assay is Peroxisome proliferator-activated receptor gamma (Homo sapiens) (UniProt P37231). Kind of assay: NVS_NR_hPPARg: NovaScreen (NVS) Nuclear Receptor Binding Assay for human Peroxisome Proliferator-activated Receptor gamma (PPARg) (AID 2283370). The method in brief:
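Fluorescence polarization measures competitive binding to extracted PPARg in a cell-free format. Reading is taken at 2 h; activity is signal loss relative to DMSO. Screening at 25 uM in duplicate preceded confirmatory dose series.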
On to `C=C(C)C(=O)[O][Sn]([CH2]CCC)([CH2]CCC)[CH2]CCC`, for which the AC50 is 1.62 µM (active).
Take `CCOP(=S)(OCC)Oc1nc(Cl)c(Cl)cc1Cl`: the compound was classed as inactive.
Consider `C=CC#N`, for which the compound was classed as inactive.
For `C[C@H]1CCCC(=O)CCC/C=C/c2cc(O)cc(O)c2C(=O)O1`, the AC50 is 2.15 µM (active).
Consider `Cc1ccccc1C(=O)Nc1cccc(OC(C)C)c1`, for which the call was inactive.
`COP(=S)(OC)Oc1ccc(Sc2ccc(OP(=S)(OC)OC)cc2)cc1`: the AC50 was 0.13 µM (active) and the result was inactive.
`COP(=O)(OC)O/C(=C\Cl)c1cc(Cl)c(Cl)cc1Cl`: the outcome was inactive.
On to `O=C1C2(Cl)C3(Cl)C4(Cl)C(Cl)(Cl)C5(Cl)C3(Cl)C1(Cl)C5(Cl)C24Cl` (configuration not stated), for which the outcome was inactive.
The same measure, in the same setting: then `CC(C)C1CCC(Cc2ccc(Cl)cc2)C1(O)Cn1cncn1` (configuration not stated), with “inactive”.
With `Clc1ccc(C2(Cn3cncn3)CC(Br)CO2)c(Cl)c1` (configuration not stated), the result was inactive.
Turning to `CCC[CH2][Sn]([CH2]CCC)([CH2]CCC)[O]C(=O)c1ccccc1`, the AC50 was 1.83 µM (active) and the outcome was inactive.

The next assay has as its target human Dopamine Transporter (DAT), SLC6A3 (gene 6531) (UniProt Q01959). Kind of assay: NVS_TR_hDAT: NovaScreen (NVS) Transporter Assay for human Dopamine Transporter (DAT) (AID 2283374).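 Further: activity means loss of bound radioligand signal relative to DMSO.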 The method in brief:
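hDAT membranes + tritiated/iodinated radioligand, competitive displacement; 1 h; filter scintillation readout. Single conc 25 uM (duplicate), then conc-response for actives. DMSO = negative control.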
On to `C=C(C)C(=O)[O][Sn]([CH2]CCC)([CH2]CCC)[CH2]CCC`, for which the concentration at half-maximal activity (AC50) is 2.82 µM (active).
Same read-out and setting: then `CCN1CCC2(CC1)COc1cc3c(cc12)N(C(=O)c1ccc(-c2ccc(-c4nnc(C)o4)cc2C)cc1)CC3`, with 6.34 µM (active); and `CC(=O)[O][Hg][c]1ccccc1`, with 12.4 µM (active).
`CC(C)(c1ccccc1)c1ccc(O)c(C(C)(C)c2ccccc2)c1`: the compound was called inactive.
Regarding `CCOP(=S)(OCC)SCSP(=S)(OCC)OCC`, the AC50 was 25 µM (active).
For the compound `CC(C)(C)CC(C)(C)c1ccc(O)cc1`, the AC50 is 15.1 µM (active).

Another assay deals with human Norepinephrine Transporter (NET), SLC6A2 (gene 6530) (UniProt P23975). Kind of assay: NVS_TR_hNET: NovaScreen (NVS) Transporter Assay for human Norepinephrine Transporter (NET) (AID 2283377).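 Further: cell-free membrane protein extracted from CHO cells expressing human NET.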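 On AC50: displacement of radioligand from human NET seen as loss of scintillation signal.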 In outline:
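CHO cell extracts expressing the transporter; tritiated or iodinated tracer displaced competitively; filtration plus scintillation readout at 1 h. Single-point duplicates at 25 uM, concentration series for follow-up; activity = signal drop relative to DMSO.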
Turning to `C=C(C)C(=O)[O][Sn]([CH2]CCC)([CH2]CCC)[CH2]CCC`, the half-maximal activity concentration (AC50) is 0.376 µM (active).
Take `CCN1CCC2(CC1)COc1cc3c(cc12)N(C(=O)c1ccc(-c2ccc(-c4nnc(C)o4)cc2C)cc1)CC3`: the half-maximal activity concentration (AC50) was 10.1 µM (active).
Consider `COP(=S)(OC)Oc1ccc(Sc2ccc(OP(=S)(OC)OC)cc2)cc1`, for which the concentration at half-maximal activity (AC50) is 1.39 µM (active).
The same measure, in the same setting: then `CC(=O)[O][Hg][c]1ccccc1`, with 0.212 µM (active); and `O=C1C2(Cl)C3(Cl)C4(Cl)C(Cl)(Cl)C5(Cl)C3(Cl)C1(Cl)C5(Cl)C24Cl` (configuration not stated), with 1.57 µM (active) and 1.82 µM (active) and 869 nM (active).
As for `CC(C)(c1ccccc1)c1ccc(O)c(C(C)(C)c2ccccc2)c1`, the outcome was inactive.
The same measure, in the same setting: then `CCOP(=S)(OCC)SCSP(=S)(OCC)OCC`, with “inactive”.
Regarding `CC(C)(C)CC(C)(C)c1ccc(O)cc1`, the AC50 was 11.7 µM (active).

Another assay deals with mouse Estrogen Receptor alpha (Era), Esr1 (gene 13982) (UniProt P19785). Kind of assay: NVS_NR_mERa: NovaScreen (NVS) Nuclear Receptor Binding Assay for mouse Estrogen Receptor alpha (Era) (AID 2283378).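 Further: hit means loss of bound radioligand signal relative to DMSO.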 The method in brief:
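Test chemicals competed against a specific radioligand for binding to cell-free mouse Era. Duplicate wells at 25 uM were read 18 hours later by filter-based radiodetection, with loss of signal against DMSO scored as activity.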
For `C[C@]12CC[C@H](O)CC1=CC[C@@H]1[C@@H]2CC[C@]2(C)C(=O)CC[C@@H]12`, the AC50 is 2.17 µM (active).
With `CC1(C)CCC(Cc2ccc(Cl)cc2)C1(O)Cn1cncn1` (configuration not stated), the compound was classed as inactive.
Consider `C=C(C)C(=O)[O][Sn]([CH2]CCC)([CH2]CCC)[CH2]CCC`, for which the AC50 is 9.68 µM (active).
Consider `CCOP(=S)(OCC)Oc1nc(Cl)c(Cl)cc1Cl`, for which the call was inactive.
Regarding `CCN1CCC2(CC1)COc1cc3c(cc12)N(C(=O)c1ccc(-c2ccc(-c4nnc(C)o4)cc2C)cc1)CC3`, the half-maximal activity concentration (AC50) was 0.174 µM (active).
As for `C=CC#N`, the compound was classed as inactive.
As to `COP(=O)(OC)O/C(=C\Cl)c1cc(Cl)c(Cl)cc1Cl`, the result was inactive.
As for `NNC(=S)NN`, the AC50 is 0.0993 µM (active).
On to `Clc1ccc(COC(Cn2ccnc2)c2ccc(Cl)cc2Cl)cc1` (configuration not stated), for which the result was inactive.
For the compound `CC(C)(c1ccccc1)c1ccc(O)c(C(C)(C)c2ccccc2)c1`, the compound was called inactive.
As to `Fc1ccc(C2(Cn3cncn3)OC2c2ccccc2Cl)cc1` (configuration not stated), the compound was classed as inactive.
Same read-out and setting: the entry for `CCC[CH2][Sn]([CH2]CCC)([CH2]CCC)[O]C(=O)c1ccccc1` is “inactive”.

For another assay, the target named is Agonist Androgen Response Element (ARE), AR (gene 367) (UniProt P10275). Kind of assay: OT_AR_ARELUC_AG_1440: Odyssey Thera (OT) 24-hour CHO-K1 Luciferase Assay for Agonist Androgen Response Element (ARE) (AID 2283379). The method in brief: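 Gain-of-signal reporter endpoint: cells (CHO-K1, hamster) are treated 24 h, luciferin/ATP reagent added, and luminescence compared with DMSO baseline.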
Chain of Agonist Androgen Response Element (ARE), AR (gene 367) (P10275 whole entry, looked up): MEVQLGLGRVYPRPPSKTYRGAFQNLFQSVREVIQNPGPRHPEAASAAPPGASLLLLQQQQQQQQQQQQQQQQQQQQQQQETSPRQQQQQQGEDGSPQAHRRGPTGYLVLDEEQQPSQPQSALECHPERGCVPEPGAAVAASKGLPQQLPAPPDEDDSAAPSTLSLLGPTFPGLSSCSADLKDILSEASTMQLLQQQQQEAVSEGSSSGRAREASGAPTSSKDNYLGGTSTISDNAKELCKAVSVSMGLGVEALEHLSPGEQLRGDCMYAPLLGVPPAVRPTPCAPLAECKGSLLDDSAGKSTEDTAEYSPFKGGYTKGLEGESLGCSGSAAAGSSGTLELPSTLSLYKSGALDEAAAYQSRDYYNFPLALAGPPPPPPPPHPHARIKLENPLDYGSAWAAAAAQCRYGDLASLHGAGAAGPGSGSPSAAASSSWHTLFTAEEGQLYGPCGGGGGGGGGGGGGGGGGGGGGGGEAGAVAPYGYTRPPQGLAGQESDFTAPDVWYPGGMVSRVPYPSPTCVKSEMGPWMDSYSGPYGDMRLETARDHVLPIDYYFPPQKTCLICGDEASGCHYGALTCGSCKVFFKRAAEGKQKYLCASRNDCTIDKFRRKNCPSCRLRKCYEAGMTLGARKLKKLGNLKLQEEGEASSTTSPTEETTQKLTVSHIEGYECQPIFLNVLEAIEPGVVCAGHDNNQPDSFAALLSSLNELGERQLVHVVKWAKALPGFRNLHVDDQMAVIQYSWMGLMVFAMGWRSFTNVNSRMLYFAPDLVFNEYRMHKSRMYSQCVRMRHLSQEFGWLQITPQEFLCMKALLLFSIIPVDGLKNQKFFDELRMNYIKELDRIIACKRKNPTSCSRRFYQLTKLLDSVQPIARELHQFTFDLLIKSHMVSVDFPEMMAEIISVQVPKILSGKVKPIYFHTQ
Turning to `CCOP(=S)(OCC)Oc1nc(Cl)c(Cl)cc1Cl`, the compound was called inactive.
Still for that read-out and setting: then `CCN1CCC2(CC1)COc1cc3c(cc12)N(C(=O)c1ccc(-c2ccc(-c4nnc(C)o4)cc2C)cc1)CC3`, with “inactive”; and `Cc1ccccc1C(=O)Nc1cccc(OC(C)C)c1`, with “inactive”; and `CC12CC1(C)C(=O)N(c1cc(Cl)cc(Cl)c1)C2=O` (configuration not stated), with “inactive”.
On the same count and under the same terms, the entry for `COP(=S)(OC)Oc1ccc(Sc2ccc(OP(=S)(OC)OC)cc2)cc1` is “inactive”; for `CC(=O)[O][Hg][c]1ccccc1` it is “inactive”; for `O=C1C2(Cl)C3(Cl)C4(Cl)C(Cl)(Cl)C5(Cl)C3(Cl)C1(Cl)C5(Cl)C24Cl` (configuration not stated) it is “inactive”.
The same measure, in the same setting: the entry for `CC(C)(C)CC(C)(C)c1ccc(O)cc1` is “inactive”.
